Test results published in PubChem BioAssay (NCI).
This is part of a sample that, as a whole, favours compounds with a hit. Of some 83,000 tested, about 20% had one in any assay.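 Step 1: grow cells in 96-well plates. Step 2: add test compound at a single concentration. Step 3: incubate 48 h. Step 4: record percent growth.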 Activity calls are given as the source filed them. The calls were made as follows: active = growth percent below 10; inactive = the rest.

Tests used:
Assay in all cases: NCI-60 one-dose screen, 48 h (100 = growth as untreated, 0 = no growth, -100 = all killed)
Conditions in all cases: 10 µM unless noted
NCI-H23 lung = system: NCI-H23 lung
NCI-H226 lung = system: NCI-H226 lung
NCI-H322M lung = system: NCI-H322M lung
HOP-62 NSCLC = system: HOP-62 NSCLC
NCI-H460 lung = system: NCI-H460 lung
HOP-92 NSCLC = system: HOP-92 NSCLC
NCI-H522 lung = system: NCI-H522 lung
A549/ATCC NSCLC = system: A549/ATCC NSCLC
786-0 renal = system: 786-0 renal
COLO 205 colon = system: COLO 205 colon
DU-145 prostate = system: DU-145 prostate
K-562 leukemia = system: K-562 leukemia
MALME-3M melanoma = system: MALME-3M melanoma
MDA-MB-231 breast = system: MDA-MB-231 breast
RXF 393 renal = system: RXF 393 renal
SF-268 CNS = system: SF-268 CNS
SF-295 CNS = system: SF-295 CNS
SF-539 CNS = system: SF-539 CNS
UACC-257 melanoma = system: UACC-257 melanoma
M14 melanoma = system: M14 melanoma

Measured: growth

Cc1ccc(-c2cc(-c3ccc(C)cc3)nc(NCCNc3ccnc4cc(Cl)ccc34)n2)cc1
inactive: NCI-H322M lung 14.9%
active: NCI-H23 lung -12% | NCI-H226 lung -59.2% | HOP-62 NSCLC -7.66% | NCI-H460 lung -68.8% | HOP-92 NSCLC -33.9% | NCI-H522 lung -63.6% | A549/ATCC NSCLC -56.5% | 786-0 renal -91.4% | COLO 205 colon -85.8% | DU-145 prostate -26.4% | K-562 leukemia -14.4% | MALME-3M melanoma -81.4% | MDA-MB-231 breast -89.1% | RXF 393 renal -70.4% | SF-268 CNS -21.9% | SF-295 CNS -76.3% | SF-539 CNS -80.6% | UACC-257 melanoma -60.9% | M14 melanoma -88.8%

CC(C)CSc1ncnc2nc[nH]c12
inactive: NCI-H23 lung 94.7% | NCI-H226 lung 85.2% | NCI-H322M lung 103% | HOP-62 NSCLC 95.9% | NCI-H460 lung 96.9% | HOP-92 NSCLC 68.8% | NCI-H522 lung 88% | A549/ATCC NSCLC 103% | 786-0 renal 93.8% | COLO 205 colon 101% | DU-145 prostate 100% | K-562 leukemia 102% | MALME-3M melanoma 104% | MDA-MB-231 breast 98.3% | RXF 393 renal 92.3% | SF-268 CNS 91.5% | SF-295 CNS 103% | SF-539 CNS 88.4% | UACC-257 melanoma 98.4% | M14 melanoma 98.4%

CCN1c2ccccc2C(Cl)(c2ccc(N(C)C)cc2)c2ccccc21
active: MALME-3M melanoma 9.82%
inactive: NCI-H23 lung 33.8% | NCI-H226 lung 88.2% | NCI-H322M lung 116% | HOP-62 NSCLC 73.6% | NCI-H460 lung 66% | HOP-92 NSCLC 59.6% | NCI-H522 lung 64.2% | A549/ATCC NSCLC 82.9% | 786-0 renal 75.8% | COLO 205 colon 75.5% | DU-145 prostate 74.1% | K-562 leukemia 60.8% | MDA-MB-231 breast 70.3% | RXF 393 renal 59.4% | SF-268 CNS 54.2% | SF-295 CNS 88.4% | SF-539 CNS 93.7% | UACC-257 melanoma 70.3% | M14 melanoma 72.9%

COc1ccc(-c2cc(-c3ccc(Cl)cc3)nc(SCCCCCCC(=O)NO)n2)cc1
inactive: NCI-H226 lung 19.7% | NCI-H322M lung 39.5% | NCI-H460 lung 14.9% | HOP-92 NSCLC 23.7% | NCI-H522 lung 10.4% | A549/ATCC NSCLC 13% | 786-0 renal 27.4% | COLO 205 colon 35.6% | DU-145 prostate 24.6% | K-562 leukemia 20.1% | MALME-3M melanoma 11.7% | MDA-MB-231 breast 45.8% | SF-268 CNS 31.7% | SF-295 CNS 36.3% | SF-539 CNS 34.8% | UACC-257 melanoma 23% | M14 melanoma 22.3%
active: NCI-H23 lung 8.94% | HOP-62 NSCLC 7.61% | RXF 393 renal -0.367%

CC[C@]1(O)CC2CN(CCc3c([nH]c4ccccc34)[C@@](C(=O)OC)(c3cc4c(cc3OC)N(C=O)[C@H]3[C@@](O)(C(=O)OC)[C@H](OC(C)=O)[C@]5(CC)C=CCN6CC[C@]43[C@@H]65)C2)C1 (stereo not given in full)
inactive: NCI-H23 lung 21.5% | NCI-H322M lung 59.8% | HOP-62 NSCLC 16.9% | HOP-92 NSCLC 25.4% | A549/ATCC NSCLC 16.7% | 786-0 renal 16.8% | K-562 leukemia 14.7% | MALME-3M melanoma 54.7% | RXF 393 renal 65.2% | UACC-257 melanoma 53.8%
active: NCI-H226 lung 2.28% | NCI-H460 lung 3.19% | NCI-H522 lung -21.5% | COLO 205 colon -61.1% | DU-145 prostate -46.8% | MDA-MB-231 breast -31.3% | SF-268 CNS 3.28% | SF-295 CNS 6.3% | SF-539 CNS 5.55% | M14 melanoma 4.87%

COc1cc2c(O)n(CCCN3CCOCC3)c3c4cnc5cccc(c(=O)c3c2cc1OC)c54
active: NCI-H460 lung 9.15%
inactive: NCI-H23 lung 33.3% | NCI-H226 lung 38.2% | NCI-H322M lung 47.2% | HOP-62 NSCLC 14.5% | HOP-92 NSCLC 58.4% | NCI-H522 lung 16.9% | A549/ATCC NSCLC 30.1% | 786-0 renal 19% | COLO 205 colon 34.2% | DU-145 prostate 18% | K-562 leukemia 40.7% | MALME-3M melanoma 67.4% | MDA-MB-231 breast 48.7% | RXF 393 renal 30.4% | SF-268 CNS 33.1% | SF-295 CNS 17.1% | SF-539 CNS 24.5% | UACC-257 melanoma 44% | M14 melanoma 16.6%

Nc1ccc(Cl)c([N+](=O)[O-])c1
inactive: NCI-H23 lung 111% | NCI-H226 lung 101% | NCI-H322M lung 106% | HOP-62 NSCLC 101% | NCI-H460 lung 104% | HOP-92 NSCLC 94% | NCI-H522 lung 87.5% | A549/ATCC NSCLC 97.7% | 786-0 renal 107% | COLO 205 colon 107% | DU-145 prostate 107% | K-562 leukemia 84.6% | MALME-3M melanoma 119% | MDA-MB-231 breast 107% | RXF 393 renal 109% | SF-268 CNS 96.7% | SF-295 CNS 96.7% | SF-539 CNS 101% | UACC-257 melanoma 95.1% | M14 melanoma 95.7%

CS(=O)(=O)c1cccnn1
inactive: NCI-H23 lung 95.8% | NCI-H226 lung 97.4% | NCI-H322M lung 99.7% | HOP-62 NSCLC 103% | NCI-H460 lung 101% | HOP-92 NSCLC 75.5% | NCI-H522 lung 82% | A549/ATCC NSCLC 104% | 786-0 renal 97.2% | COLO 205 colon 131% | DU-145 prostate 97.6% | K-562 leukemia 84.3% | MALME-3M melanoma 88.8% | MDA-MB-231 breast 102% | RXF 393 renal 102% | SF-268 CNS 98.8% | SF-295 CNS 112% | SF-539 CNS 82% | UACC-257 melanoma 108% | M14 melanoma 103%

CCOC(=O)c1c[nH]c2cc(OCC3CC3)c(OCC3CC3)cc2c1=O
inactive: NCI-H23 lung 110% | NCI-H226 lung 106% | NCI-H322M lung 100% | HOP-62 NSCLC 109% | NCI-H460 lung 103% | HOP-92 NSCLC 116% | NCI-H522 lung 95.5% | A549/ATCC NSCLC 109% | 786-0 renal 120% | COLO 205 colon 113% | DU-145 prostate 102% | K-562 leukemia 121% | MALME-3M melanoma 106% | MDA-MB-231 breast 119% | RXF 393 renal 114% | SF-268 CNS 109% | SF-295 CNS 103% | SF-539 CNS 105% | UACC-257 melanoma 115% | M14 melanoma 115%

COc1ccc(/C=C(/C2=NCCN2)n2ccc3ccccc32)cc1
inactive: NCI-H23 lung 100% | NCI-H226 lung 81.5% | NCI-H322M lung 92% | HOP-62 NSCLC 97.1% | NCI-H460 lung 93.1% | HOP-92 NSCLC 56.7% | NCI-H522 lung 85.9% | A549/ATCC NSCLC 99.8% | 786-0 renal 88.8% | COLO 205 colon 83.9% | DU-145 prostate 96.2% | K-562 leukemia 84.3% | MALME-3M melanoma 87% | MDA-MB-231 breast 89.5% | RXF 393 renal 77.9% | SF-268 CNS 79.3% | SF-295 CNS 85.8% | SF-539 CNS 92.7% | UACC-257 melanoma 94.3% | M14 melanoma 86.2%

NS(=O)(=O)c1ccc(CCN2C(=O)/C(=C\c3ccccc3)C=C2c2ccc(Cl)cc2)cc1
inactive: NCI-H23 lung 104% | NCI-H226 lung 102% | NCI-H322M lung 89.8% | HOP-62 NSCLC 95.5% | NCI-H460 lung 99.3% | HOP-92 NSCLC 76.3% | NCI-H522 lung 91.8% | A549/ATCC NSCLC 99.1% | 786-0 renal 96.4% | COLO 205 colon 115% | DU-145 prostate 115% | K-562 leukemia 94.8% | MALME-3M melanoma 95.1% | MDA-MB-231 breast 86.2% | RXF 393 renal 91% | SF-268 CNS 90.6% | SF-295 CNS 100% | SF-539 CNS 99.9% | UACC-257 melanoma 104% | M14 melanoma 99%

COc1cc(C)cc2oc3oc(=O)c(-c4nc5ccccc5s4)cc3c(=O)c12
inactive: NCI-H23 lung 96.9% | NCI-H226 lung 87.5% | NCI-H322M lung 90% | HOP-62 NSCLC 91.6% | NCI-H460 lung 84.1% | HOP-92 NSCLC 76.1% | NCI-H522 lung 95.7% | A549/ATCC NSCLC 109% | 786-0 renal 105% | COLO 205 colon 110% | DU-145 prostate 98.8% | K-562 leukemia 99.8% | MALME-3M melanoma 94% | MDA-MB-231 breast 95.1% | RXF 393 renal 77.5% | SF-268 CNS 96.6% | SF-295 CNS 98.9% | SF-539 CNS 83.7% | UACC-257 melanoma 109% | M14 melanoma 99%

Cc1ccc(S(=O)(=O)Oc2ccc([N+](=O)[O-])cc2[N+](=O)[O-])cc1
inactive: NCI-H23 lung 97% | NCI-H226 lung 68.9% | NCI-H322M lung 122% | HOP-62 NSCLC 115% | NCI-H460 lung 110% | HOP-92 NSCLC 65.3% | NCI-H522 lung 18.3% | A549/ATCC NSCLC 104% | 786-0 renal 47.7% | COLO 205 colon 85.8% | DU-145 prostate 116% | K-562 leukemia 29% | MALME-3M melanoma 63.6% | MDA-MB-231 breast 94.3% | RXF 393 renal 111% | SF-268 CNS 96.5% | SF-295 CNS 108% | SF-539 CNS 93.6% | UACC-257 melanoma 86.2%
active: M14 melanoma -8.49%

Cc1nn(-c2ccccc2)c(N2CCOCC2)c1-c1nc2ccc([N+](=O)[O-])cc2[nH]1
inactive: NCI-H23 lung 107% | NCI-H226 lung 111% | NCI-H322M lung 93.2% | HOP-62 NSCLC 128% | NCI-H460 lung 99.5% | HOP-92 NSCLC 117% | NCI-H522 lung 80.5% | A549/ATCC NSCLC 94% | 786-0 renal 107% | COLO 205 colon 124% | DU-145 prostate 98.4% | K-562 leukemia 88.4% | MALME-3M melanoma 105% | MDA-MB-231 breast 109% | RXF 393 renal 113% | SF-268 CNS 89.7% | SF-295 CNS 99.8% | SF-539 CNS 109% | UACC-257 melanoma 106% | M14 melanoma 108%

COc1ccc(-c2cc(-c3ccc(OC)c(OC)c3)nc(SCCCCCC(=O)NO)n2)cc1
active: NCI-H522 lung 6.61%
inactive: NCI-H23 lung 68.7% | NCI-H226 lung 95.2% | NCI-H322M lung 70.6% | HOP-62 NSCLC 60.3% | NCI-H460 lung 62.3% | HOP-92 NSCLC 27.6% | A549/ATCC NSCLC 85.7% | 786-0 renal 94.1% | COLO 205 colon 36.8% | DU-145 prostate 58.8% | K-562 leukemia 26.1% | MALME-3M melanoma 19.4% | MDA-MB-231 breast 42.2% | RXF 393 renal 42.1% | SF-268 CNS 82.3% | SF-295 CNS 72.9% | SF-539 CNS 55.4% | UACC-257 melanoma 41.8% | M14 melanoma 47.7%
